Our source for the growth values is PubChem BioAssay (NCI).

Among the test systems are HCT-15 colon; HT29 colon; SNB-75 CNS; SNB-19 CNS; U251 CNS; PC-3 prostate; SK-MEL-5 melanoma; UACC-62 melanoma; LOX IMVI melanoma; SK-MEL-28 melanoma; SK-MEL-2 melanoma; EKVX NSCLC; SN12C renal; UO-31 renal; TK-10 renal; ACHN renal; A498 renal; CCRF-CEM leukemia; CAKI-1 renal; MOLT-4 leukemia.
Assay in all cases: NCI-60 one-dose screen, 48 h (100 = growth as untreated, 0 = no growth, -100 = all killed)
Common to all, as to conditions: 10 µM unless noted

About 83,000 compounds went through this panel and 20% of them were active in at least one assay; those are over-represented in the sample as a whole.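 Assay: single dose, 48 h. Readout: percent growth (0 = no net growth; negative = cell death). Active: <10.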 Values without a mark were called inactive. Active and inactive are the calls of the source.

With `c1ccc2cc(C[n+]3ccn(CCCCCCCCCCCCn4cc[n+](Cc5ccc6ccccc6c5)c4)c3)ccc2c1`, the growth was 17.4% in the assay with HCT-15 colon; -82.7% (active) in the assay on HT29 colon; -96.2% (active) with SNB-75 CNS; -80.5% (active) in the assay with SNB-19 CNS; -84.6% (active) in the assay on U251 CNS; -37.6% (active) with PC-3 prostate. Also, the growth in the assay on SK-MEL-5 melanoma is -93.5% (active); in the assay with UACC-62 melanoma, -81.7% (active); with LOX IMVI melanoma, -84.9% (active); with SK-MEL-28 melanoma, -72.3% (active); in the assay with SK-MEL-2 melanoma, -69.9% (active); with EKVX NSCLC, -62.6% (active). Besides, the growth in the assay on SN12C renal is -76.4% (active); with UO-31 renal, 24.2%; in the assay with TK-10 renal it was -48.2% (active); in the assay on ACHN renal, 10.5%; in the assay with A498 renal, -32.6% (active); with CCRF-CEM leukemia, -68.3% (active).

Regarding `N#C/C(=C\c1ccc(F)cc1)n1nc2cccc(F)c2n1`, the growth in the assay with HCT-15 colon is 30.6%; in the assay on HT29 colon it was 25.6%; with SNB-75 CNS, 0.195% (active); in the assay on SNB-19 CNS, 63.6%; in the assay on U251 CNS, 28.1%; in the assay with PC-3 prostate it was 53.7%. For the same compound, the growth in the assay with SK-MEL-5 melanoma is 73%; with UACC-62 melanoma it was 45.7%; in the assay with LOX IMVI melanoma, 20.6%; in the assay on SK-MEL-28 melanoma, 53.2%; in the assay with SK-MEL-2 melanoma it was 58.7%; in the assay with EKVX NSCLC it was 71.1%. For the same compound, the growth in the assay with SN12C renal is 76.2%; with TK-10 renal it was 60.7%; with ACHN renal it was 42.9%; in the assay with CAKI-1 renal, 24.8%; in the assay with A498 renal, 11.7%; with CCRF-CEM leukemia, 25.6%. Also, the growth with MOLT-4 leukemia was 52.3%.

Take `CC/C=C\C[C@@H]1C/C=C2/C(=O)C=C[C@H]2C/C=C\CCCC(=O)O1`: the growth in the assay on HCT-15 colon is -43.5% (active); in the assay on HT29 colon, -72.4% (active); with SNB-75 CNS, 32.2%; in the assay with SNB-19 CNS it was -31.4% (active); in the assay on U251 CNS it was -94.2% (active); in the assay with PC-3 prostate it was -37.6% (active). The growth was -89.3% (active) with SK-MEL-5 melanoma; -61.1% (active) with UACC-62 melanoma; -77.1% (active) in the assay on LOX IMVI melanoma; -75.6% (active) in the assay with SK-MEL-28 melanoma; -39.2% (active) with SK-MEL-2 melanoma; -25.1% (active) in the assay with EKVX NSCLC. For the same compound, the growth in the assay on SN12C renal is -28.8% (active); in the assay on UO-31 renal, -91.9% (active); in the assay with TK-10 renal it was -42.5% (active); in the assay with ACHN renal, -86.2% (active); with CAKI-1 renal, 9.49% (active); with CCRF-CEM leukemia, -28.7% (active). The growth with MOLT-4 leukemia is -24.9% (active).

With `Cc1ccc(C(C)C)cc1C(=O)C[n+]1ccccc1`, the growth is 99.7% in the assay with HCT-15 colon; 88.2% in the assay with HT29 colon; 95% in the assay on SNB-75 CNS; 106% with SNB-19 CNS; 104% in the assay on U251 CNS; 99.1% in the assay on PC-3 prostate. The growth in the assay on SK-MEL-5 melanoma was 106%; with UACC-62 melanoma, 106%; in the assay on LOX IMVI melanoma, 100%; in the assay with SK-MEL-28 melanoma it was 97.3%; in the assay on SK-MEL-2 melanoma it was 107%; in the assay on EKVX NSCLC it was 99.7%. The growth is 102% with SN12C renal; 87.5% with UO-31 renal; 103% in the assay with TK-10 renal; 95.6% with ACHN renal; 81.5% in the assay on A498 renal; 113% with CCRF-CEM leukemia. The growth in the assay with MOLT-4 leukemia is 88.4%.

As for `COc1cccc(Cc2nn3cc(-c4ccccc4)nc3s2)c1`, the growth in the assay on HCT-15 colon was 76.9%; with HT29 colon, 54.6%; in the assay on SNB-75 CNS, 99.7%; in the assay on SNB-19 CNS it was 102%; with U251 CNS it was 99.1%; in the assay with PC-3 prostate, 96.5%. The growth with SK-MEL-5 melanoma was 93.9%; in the assay on UACC-62 melanoma it was 91.1%; in the assay on LOX IMVI melanoma, 51.5%; in the assay on SK-MEL-28 melanoma it was 113%; in the assay with SK-MEL-2 melanoma, 95.2%; with EKVX NSCLC, 94.1%. The growth in the assay with SN12C renal was 96.3%; in the assay with UO-31 renal, 74.6%; in the assay on TK-10 renal, 95.1%; with ACHN renal, 96%; in the assay with A498 renal it was 99.5%; with CCRF-CEM leukemia it was 30.2%. For the same compound, the growth in the assay with MOLT-4 leukemia was 30.1%.

`COc1ccc(CNC(=O)C(=O)[C@H](Cc2ccccc2)NC(=O)c2[nH]c3ccccc3c(=O)c2C)cc1`: the growth with HCT-15 colon is 103%; with HT29 colon it was 108%; with SNB-75 CNS, 87.4%; with SNB-19 CNS, 100%; with U251 CNS, 100%; with PC-3 prostate, 95.1%. Moreover, the growth in the assay on SK-MEL-5 melanoma is 100%; with UACC-62 melanoma, 95.6%; in the assay with LOX IMVI melanoma, 102%; in the assay on SK-MEL-28 melanoma, 103%; with SK-MEL-2 melanoma, 109%; in the assay on EKVX NSCLC, 95.5%. Moreover, the growth is 86.6% in the assay on SN12C renal; 97.4% in the assay on UO-31 renal; 98.8% in the assay with TK-10 renal; 100% in the assay with ACHN renal; 100% with A498 renal; 110% with CCRF-CEM leukemia. In addition, in the assay on MOLT-4 leukemia, the growth was 97.7%.

Regarding `O=C(Nc1c2ccccc2nc2ccccc12)c1ccccc1CN1C(=O)c2ccccc2C1=O`, the growth with HCT-15 colon is 19.2%; with HT29 colon it was 11.2%; in the assay with SNB-75 CNS, 60.1%; with SNB-19 CNS, 32.9%; in the assay on U251 CNS it was 27.1%; in the assay with PC-3 prostate, 37.2%. Besides, the growth was 39.5% in the assay on SK-MEL-5 melanoma; 58.8% in the assay with UACC-62 melanoma; 22% in the assay on LOX IMVI melanoma; 56.7% in the assay with SK-MEL-28 melanoma; 43% in the assay on SK-MEL-2 melanoma; 43.1% with EKVX NSCLC. Moreover, the growth in the assay on SN12C renal is 34.6%; in the assay with UO-31 renal, 6.41% (active); in the assay on TK-10 renal, 45.6%; in the assay with ACHN renal, 10.8%; with CAKI-1 renal it was 19.1%; in the assay on CCRF-CEM leukemia, 40.8%. The growth in the assay on MOLT-4 leukemia was 14.9%.
